Screens (PubChem BioAssay)
p53 reactivation – re-activators of mutant p53. 0.063% of 320,000 active. H1299 p53-A138V BP100-luciferase reporter, luminescence, 24 h. Potency, µM (highest dose often 92.2 µM), most hits filed as activators; further: nearly all actives have a fitted effect of over 45% in size
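p53-null H1299 cells stably carrying temperature-sensitive p53-A138V and a BP100-luciferase reporter were pinned with compounds (4-point, 1:5 series) and held 24 hrs at 37 deg C. Luminescence was read 10 min after detection reagent.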
ELG1 repair inh – ELG1-dependent DNA repair inhibition. Potency, µM (titrated, usually from 46.1 µM), usual class: inhibitors. HEK293T ELG1-luciferase reporter, luminescence, 16 h; DNA damage induced by 5-fluorouridine. 2.3% of 330,000 active; further: nearly all actives have a fitted effect of over 55% in size
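Step one: seed 2,000 cells per well. Step two: pin-transfer compound or DMSO alongside 5-fluorouridine. Step three: incubate 16 hr, 37 °C, 5% CO2. Step four: add ONE-Glo, wait 30 min, read luminescence.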
Giardia killer – Giardia lamblia killing; Giardia lamblia trophozoite viability; activity change, % at 7.66 µM, hits read low; 0.15% of 340,000 active; AID 540267; in the data active means activity change below about -80%; inconclusive means between about -30% and that limit;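 further: parasites exposed to compound for two days anaerobically before the ATP read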
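Viability, read as ATP luminescence: trophozoites at 100 cells/well, compound added, 48 hrs anaerobic at 37 deg C, then 15-30 min room-temperature development before reading.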
Gal4-VP16 FLuc – inhibits Gal4-VP16 luciferase reporter, ROR gamma counter-screen; Drosophila S2 Gal4-VP16 UAS-luciferase, luminescence, 20 h; Potency, µM (top dose mostly 53.6 µM), most hits filed as inhibitors; 3.5% of 310,000 active;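 further: Gal4-VP16 expression switched on by copper sulfate through the metallothionein promoter; nearly all actives have a fitted effect of over 50% in size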
BRCA1 expr up – BRCA1 expression activation; Potency, µM (top dose mostly 46.1 µM), most hits filed as activators; 1.1% of 380,000 active; MCF7-BRCA1-FFLuc reporter, luminescence, 48 h; response scale: scaled: vehicle 0%, 10 µM genistein 100%; further: nearly all actives have a fitted effect of over 80% in size
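Luminescence from a BRCA1-driven firefly luciferase in MCF7 cells was read after 48 h compound exposure at 37 C. Data normalized against DMSO and a 10microM genistein activation control, then curve-fitted across the titration.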
RORg inh – blocks mouse ROR gamma transcriptional activity; P51450; Drosophila S2 Gal4-RORgamma UAS-luciferase reporter, 20 h; 5.4% of 310,000 active; AID 2551; Potency, µM (doses to about 53.6 µM), hits mostly inhibitors; further: nearly all actives have a fitted effect of over 60% in size
Target sequence (P51450 whole entry, looked up, the tested form may be a part): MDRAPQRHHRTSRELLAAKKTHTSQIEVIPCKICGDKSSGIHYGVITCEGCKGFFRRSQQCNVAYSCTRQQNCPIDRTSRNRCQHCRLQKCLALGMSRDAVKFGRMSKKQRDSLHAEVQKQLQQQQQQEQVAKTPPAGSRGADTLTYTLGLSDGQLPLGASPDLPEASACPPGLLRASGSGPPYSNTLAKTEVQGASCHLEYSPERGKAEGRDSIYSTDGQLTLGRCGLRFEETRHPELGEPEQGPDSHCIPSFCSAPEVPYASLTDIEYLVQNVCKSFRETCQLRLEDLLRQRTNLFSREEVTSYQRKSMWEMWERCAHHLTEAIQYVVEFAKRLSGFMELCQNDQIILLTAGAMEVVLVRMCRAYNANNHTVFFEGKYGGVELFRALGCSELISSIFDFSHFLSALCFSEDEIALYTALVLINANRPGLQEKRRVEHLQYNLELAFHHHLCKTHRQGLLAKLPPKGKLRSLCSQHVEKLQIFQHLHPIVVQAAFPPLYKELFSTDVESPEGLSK
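Using a luciferase readout, inhibitors were identified by reduced reporter activity in Drosophila cells coexpressing a copper-inducible Gal4–ROR gamma fusion and UAS-driven Photinus luciferase, incubated 20 hr after 700 uM copper sulfate.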
Hits are given with their value; n = inactive; u = inconclusive; x = not tested or not shown; [ ] = remark or other dose. In the library only some 7.6% were active in any assay of this set; here they are far more common. Unless noted, the call rests on the fitted dose curve; in most records, active means well fitted curve in the direction sought with a large enough effect; inconclusive means small, poorly fitted or top-dose-only effect, or another doubt; inactive means no such curve, though single readings can be large; an effect the other way counts as inactive or inconclusive.

SMILES | p53 reactivation | ELG1 repair inh | Giardia killer | Gal4-VP16 FLuc | BRCA1 expr up | RORg inh
CN1C(=O)/C(=C/c2ccc(OCc3ccccc3F)cc2)NC1=S | n | n | n | n | n | u
CCn1c(=O)c(C(=O)CN2CCN(Cc3ccc4c(c3)OCO4)CC2)c(N)n(Cc2ccccc2)c1=O | n | u | n | n | n | n
CCC(=O)c1cn(CC(=O)Nc2c(C)cccc2C)c2ccccc12 | x | n | n | n | n | n[1.91 µM]
Cc1ccccc1OCCC(=O)Nc1ccc(F)c(Cl)c1 | n | u | n | 4.5µM | n | 5.6µM
CC(C)C(=O)NC(=S)Nc1ccc(S(=O)(=O)N(C)Cc2ccccc2)cc1 | x | x | n | u | n | 14µM
N#Cc1cnc2nc(SCc3ccccc3)nn2c1 | u | u | n | n | 3.55µM | n
COc1ccc(OC)c(S(=O)(=O)Nc2c(C)n(C)n(-c3ccccc3)c2=O)c1 | x | n | n | n | n | n
CCc1ccc(/C=C2\SC(=S)N(CCCC(=O)NCCCN3CCOCC3)C2=O)cc1 | x | x | x | x | n | x
Oc1cccc(/C=N/NC(=S)NCCN2CCOCC2)c1O | n | u | n | u | n | 7.1µM
Cc1ccsc1/C=N/Nc1ncc(Cl)cc1Cl | n | u | n | 5µM | u | 7.1µM
COc1ccc(Cc2nc(=S)[nH][nH]2)cc1Br | n | n | n | u | n | 7.94µM
CC(C)=N/N=C1/NC(=O)C(CC(=O)Nc2cc(Cl)ccc2C)S1 (configuration not stated) | n | n | n | u | n | 11µM
CCOc1ccccc1C(=O)NC1CC2CCCC(C1)N2C1CC1 (configuration not stated) | n | n | n | n | n | n
CCOc1cc(C(=O)Nc2ccc(S(=O)(=O)N3CCCCC3)cc2)ccc1OCC(=O)N1CCOCC1 | n | n | n | x | n | x
CCN(CC)C1CCN(C(=O)c2cc(COc3cccc4cccnc34)on2)C1 (configuration not stated) | n | u | n | n | n | n
O=C(c1ccccc1)c1ccc2nc(N3CCN(C(=O)c4ccco4)CC3)c3nncn3c2c1 | n | 21µM | n | n | n | n
Cc1nc(SCc2ccccc2)nc2c1CCC2 | u | u | n | n[10 µM] | u | n
COC(=O)c1c(-c2ccsc2)sc2ccc(-c3cc(OC)c(OC)c(OC)c3)cc12 | n | 9.2µM | n | x | n | x
NC(=O)c1nsc(C(=O)N(c2ccc(F)cc2)C(C(=O)NCC2CCCO2)c2c[nH]c3ccccc23)c1N (configuration not stated) | n | n | n | 16µM | n | n
Brc1ccc(-c2nnc(-c3ccccc3Br)o2)cc1 | n | u | n | n | u | n
Cc1ccc(Cl)cc1NC(=S)N(Cc1ccco1)C(C)c1cccs1 (configuration not stated) | n | u | n | 7.1µM | n | 3.5µM
O=C(NCc1cccs1)C(=O)NCC1OCCCN1S(=O)(=O)c1cccs1 (configuration not stated) | n | n | n | n | n | n
CCCN1C2=NCCN2c2ccccc21 | n | n | n | n | n | n
OCCNc1nc(C2CC2)nc2c1nnn2Cc1ccccc1Cl | n | n | n | n | n | n
CCN(CC)CCOC(=O)c1ccc(NC(=O)CCCN2C(=O)/C(=C/c3cccs3)SC2=S)cc1 | u | n | n | 11µM | n | 22µM
SMILES | p53 reactivation | ELG1 repair inh | Giardia killer | Gal4-VP16 FLuc | BRCA1 expr up | RORg inh
O=C(NCCCN1CCOCC1)c1cc(-c2ccco2)nc2ccccc12 | n | n | n | x | n | x
CCOC(=O)[C@@H]1[C@H]2COc3ccc(Br)cc3[C@@H]2N2C(=O)N(c3ccccc3)C(=O)[C@@]12C | x | n | n | n | n | 10µM
Cc1ccc(/C(O)=C2\C(=O)C(=O)N(CCc3c[nH]c4ccccc34)C2c2cccnc2)cc1 (configuration not stated) | n | n | u | n | n | n
Cc1cccc(C(=O)NC(=S)Nc2ccc(S(=O)(=O)N(C)c3ccccc3)cc2)c1 | n | u | n | u | n | 11µM
c1nnc(-c2ccc3c(c2)OCO3)o1 | n | n | n | n | n | n
CN(CC(=O)Nc1ccccc1Br)C(=O)CCc1nc2ccccc2c(=O)[nH]1 | n | n | n | x | n | x
CC1(C)CC(=O)C/C(=N\NC(=S)NCc2ccccc2)C1 | n | n | n | u | n | 14.1µM
COc1ccc(-c2cc(C(=O)Nc3ccc(S(N)(=O)=O)cc3)c3ccccc3n2)cc1OC | n | n | n | n | n | n
N#Cc1c(-c2ccco2)cc(C2CC2)nc1SCC(=O)c1ccccc1 | n | n | n | n | n | n
Cc1cc(Oc2ncccc2[N+](=O)[O-])c2cc(Cl)ccc2n1 | n | n | n | n | n | n
Cc1nc2cc(NC(=O)Nc3ccccc3Cl)ccc2n1C | n | u | u | 11µM | n | 5µM
COc1cc(C(=S)N2CCCC2)ccc1OS(=O)(=O)c1ccc(NC(C)=O)cc1 | n | u | n | n | n | n
CC(C)CC(=O)NC(=S)Nc1nc(-c2cccc3ccccc23)cs1 | n | n | n | 13µM | n | 3.2µM
O=C(Nc1nnc(-c2ccncc2)o1)C1CCCCC1 | n | n | n | u | n | 10µM
COCCn1c(C)cc(C2=NNC(=NC3CC3)SC2)c1C | n | 5.17µM | u | 1.12µM | n | 1.12µM
Cc1ccc(CN(C(=O)CNC(=O)c2cccs2)C(C(=O)NCC2CCCO2)c2ccccc2)cc1 (configuration not stated) | n | 9.2µM | n | u | n | u
CCOC(=O)[C@@H]1[C@H]2COc3ccccc3[C@@H]2N2C(=O)N(c3ccccc3)C(=O)[C@@]12C | x | n | n | n | n | 13µM
Cc1cc(C)cc(N=C2NC(=O)/C(=C/c3cccs3)S2)c1 | n | n | n | 15.8µM | n | u
COc1ccccc1Nc1nnc(SCc2nnc(-c3cc(OC)c(OC)c(OC)c3)o2)s1 | n | 6.5µM | n | n | n | n
CCc1ccccc1NC(=O)C1CCCN(S(=O)(=O)c2cccc3nsnc23)C1 (configuration not stated) | x | x | x | x | n | x
Cc1c(C(=O)Nc2ccccc2F)sc2nc3n(c(=O)c12)CCC3 | u | u | n | n | u | n
COc1ccc(CN2C(=O)/C(=C/c3ccncc3)SC2=S)cc1 | n | u | n | u | n | u
Cc1ccc(N/N=C(/Sc2nnnn2-c2ccccc2)C(=O)c2ccccc2)cc1 | n | n | n | u | n | 10µM
COc1ccc(-n2c(CNC(=O)COc3ccc(Cl)cc3Cl)n[nH]c2=S)cc1 | n | n | n | n | n | 10µM
NC(=O)c1cc(Cc2ccccc2)sc1NC(=O)c1ccco1 | u | u | n | u | 7.94µM | u
CCOc1ccc(C(=O)NC(=S)Nc2ccc(N3CCCCC3)cc2)cc1[N+](=O)[O-] | n | n | n | 4µM | n | 3.2µM
